Shown are actives, neighbours in structure and some others; about 0.96% of the full set was active somewhere.
TRPML1 blocker: qHTS for Inhibitors of the Human Mucolipin Transient Receptor Potential 1 (TRPML1) | TRPML1-inducible cells, Ca2+ dye fluorescence, FDSS; active compounds read low; inhibition of EC80 agonist-evoked calcium signal | activity change, negative = inhibition, % (concentration not given with the values) | 390,000 compounds, 0.02% hits | AID 624415, 2012; in the data active = activity change below about -50%; inconclusive = between about -30% and that limit;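 also: stimulus is agonist 54-4 at its EC80 concentration; % is scaled to controls: 0 for no effect and ±100 for the full control effect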
Target sequence (Q9GZU1 whole entry, looked up): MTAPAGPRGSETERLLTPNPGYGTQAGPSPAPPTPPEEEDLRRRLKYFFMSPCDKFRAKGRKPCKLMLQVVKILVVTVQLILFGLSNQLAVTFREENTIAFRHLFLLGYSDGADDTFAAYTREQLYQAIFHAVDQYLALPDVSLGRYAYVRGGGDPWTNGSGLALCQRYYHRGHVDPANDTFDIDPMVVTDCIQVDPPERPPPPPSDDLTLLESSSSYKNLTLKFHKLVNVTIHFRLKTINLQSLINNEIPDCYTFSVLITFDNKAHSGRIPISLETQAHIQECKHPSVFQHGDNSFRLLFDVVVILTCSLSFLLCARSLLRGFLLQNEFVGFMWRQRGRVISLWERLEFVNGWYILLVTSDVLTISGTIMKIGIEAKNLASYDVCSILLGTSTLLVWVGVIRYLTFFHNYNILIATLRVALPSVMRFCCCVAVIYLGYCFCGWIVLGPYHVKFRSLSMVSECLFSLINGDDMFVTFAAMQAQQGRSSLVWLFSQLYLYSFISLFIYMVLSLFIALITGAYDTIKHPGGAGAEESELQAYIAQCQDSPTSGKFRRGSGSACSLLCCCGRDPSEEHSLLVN
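Tet-induced TRPML1-DL cells loaded with Ca8 no-wash calcium dye were read kinetically on FDSS. Compound addition was followed by EC80 agonist 54-4 (4 uM final); inhibition was read over 110 s.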
TRPV1 potentiator: HTS Assay for Compounds that Act as Potentiators of the Vanilloid Receptor 1 | Transient receptor potential cation channel subfamily V member 1 (Homo sapiens), Q8NER1 | TRPV1-expressing cells, Fluo-8 calcium influx, capsaicin EC20 potentiation | potentiation, % at 8.33 µM | 320,000 compounds, 0.02% hits | AID 540277, 2011; in the data active = potentiation above about 80%; inconclusive = between about 30% and that limit; also: 0% is about no effect
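Fluo-8 calcium influx in TRPV1-expressing cells, kinetic read (ex 480/em 520 nm). Compound added and read 3 min for agonist activity, followed by capsaicin at EC20 final and 2 min further read for enhancement.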
TRPV1 ag: HTS Assay for Compounds that Act as Agonists of the Vanilloid Receptor 1; TRPV1-expressing cells, Fluo-8 calcium influx, agonist mode; Transient receptor potential cation channel subfamily V member 1 (Homo sapiens), Q8NER1; 320,000 compounds, 0.19% hits; activation, % at 8.33 µM; in the data active = activation above about 80%; inconclusive = between about 30% and that limit; also: 0% is about no effect
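TRPV1-expressing cells were cultured overnight at 35.5C and loaded with Fluo-8 calcium dye for 40 to 90 min at room temperature. After a 10 s baseline, compound was added and calcium influx was read kinetically for 3 min (ex 480/em 520 nm).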
TRHR ag: qHTS for Small Molecule Agonists and Allosteric Enhancers of Human TRH Receptor: Primary Screen for Agonists | Thyrotropin-releasing hormone receptor (Homo sapiens), P34981 | TRHR cells, calcium flux fluo-8, FDSS agonist mode | activation, % at 2 µM | 360,000 compounds, 0.18% hits; in the data active = activation above about 30%; also: 0% is about no effect
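Read-out: compound-evoked intracellular calcium rise in TRHR cells, fluo-8 dye, kinetic FDSS fluorescence at 1 s/cycle following a 10-cycle baseline. Cells cultured overnight before dye loading (30 min–1.5 h, RT).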
TRHR PAM: qHTS for Small Molecule Agonists and Allosteric Enhancers of Human TRH Receptor: Primary Screen for Enhancers. Thyrotropin-releasing hormone receptor (Homo sapiens), P34981. TRHR cells, fluo-8 calcium fluorescence, EC20 TRH enhancement. enhancement, % at 2 µM. 360,000 compounds, 0.66% hits; in the data active = enhancement above about 30%; also: 0% is about no effect
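Enhancer read-out: after compound pinning and an initial kinetic agonist-mode read, an EC20 of TRH (10 nM final) was injected and fluo-8 calcium signal (Ex 480/Em 530) followed at 1 s/cycle for 100 cycles in TRHR-expressing cells.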
TRPML1 ag: qHTS for Agonists of the Human Mucolipin Transient Receptor Potential 1 (TRPML1) | TRPML1-expressing cells, Ca2+ dye fluorescence, FDSS | activation, % (no concentration beside the values) | Mucolipin-1 (Homo sapiens), Q9GZU1 | 410,000 compounds, 0.12% hits | AID 624414, 2012; in the data active = activation above about 50%; inconclusive = mostly about 30% to 49%; also: 0% is about no effect
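In this qHTS format, compounds were pin-transferred onto Ca8-dye-loaded TRPML1-DL cells induced with Tet overnight, and intracellular Ca2+ fluorescence was recorded kinetically for 110 s after a 10 s baseline. A subsequent 4uM final 54-4 (EC80) addition followed by a second 110 s read served as the antagonist phase.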
* marks the source's active call; other numbers are inactive results; ? = inconclusive; . = not tested or not shown.

SMILES	TRPML1 blocker	TRPV1 potentiator	TRPV1 ag	TRHR ag	TRHR PAM	TRPML1 ag
O=C(NCc1ccccc1Cl)c1ccc(CS(=O)(=O)c2ccc(Br)cc2)o1	0	.	.	0	40*	11
CCOC(=O)Cn1nc(C)cc1NC(=O)c1ccncc1	-12	0	2	0	34*	0
COc1cccc(C2CC(C(F)(F)F)n3ncc(C(=O)NCc4ccco4)c3N2)c1 (stereo not given)	4	-10	7	-1	32*	1
O=C(O)c1cc(-c2ccc(/C=C3\NC(=O)N(c4ccccc4)C3=O)o2)ccc1Cl	-4	24	-2	0	-5	-1
COc1cccc(CNc2nc(Cl)nc3nc[nH]c23)c1	.	.	.	.	.	0
CCCC(=O)Nc1nc2c(s1)COc1ccccc1-2	40	-9	13	-1	9	0
O=C(O)c1ccc(CSc2nc3ccccc3c(=O)n2-c2ccccc2)cc1	.	-3	0	0	1	.
Cc1c(F)cccc1NC(=O)CSCC(=O)Nc1ccccc1	-55*	-4	-5	0	-1	1
Cc1cc2nn(-c3ccc(F)cc3)nc2cc1N	-15	3	-4	-1	32*	0
Cc1cc(OCc2cc(C(=O)N(C)C3CCOC3)no2)cc(C)c1Cl (stereo not given)	0	9	83*	0	-4	3
Cc1c(C(=O)Nc2ccncc2)sc2nc(-c3ccccc3)cn12	1	-23	90*	1	1	0
Cc1nnc(NC(=O)CSc2nnc(Cc3cccn3C)n2-c2ccccc2)s1	-1	6	-2	0	39*	0
CC(C)CN(CC(C)C)S(=O)(=O)N1CCC(C(=O)NC2CCCCCCC2)CC1	-11	5	84*	0	-7	5
O=C(Cn1c(=O)n(Cc2ccccc2)c(=O)c2sc3ccccc3c21)Nc1ccccc1	2	.	.	1	-10	1
Cc1cc(C)c2nc(N(CCCN(C)C)C(=O)c3ccc4c(c3)CCCC4)sc2c1	9	-12	25	3	33*	0
COc1ccc(NC(=O)Cn2c(=O)n(Cc3ccccc3)c(=O)c3sc4ccccc4c32)cc1	0	.	.	1	35*	0
CCCCC(C(=O)N/N=C/c1ccccn1)C(=O)N/N=C/c1ccccn1	5	.	.	0	35*	0
O=[N+]([O-])c1ccccc1N/N=C/c1c[nH]c2ccccc12	6	-6	-1	-1	0	1
CCCNC(=O)C(=O)NCC1CCCN1CC (stereo not given)	4	17	-5	0	27	1
C=C(c1nc2ccccc2s1)C1Cc2cccc3c2N(CCC3)C1 (stereo not given)	.	.	.	.	.	-1
CC1CC(C)CN(C(=O)c2ccc(S(=O)(=O)N3CCCCC3)cc2)C1 (stereo not given)	13	-8	?	1	-5	0
Cc1nnc(NC(=O)CSc2nnc(Cc3cccn3C)n2-c2cccc(C)c2C)s1	.	29	-1	-1	-3	.
Cc1cc(C)c(N)c(C(=O)O)c1	6	-7	2	1	38*	0
NC(=O)CC(c1ccccc1)c1ccc2c(c1)OCO2 (stereo not given)	14	3	1	0	33*	-1
O=[N+]([O-])c1ccc(Nc2nc(NCCN3CCOCC3)nc(Nc3ccc(I)cc3)n2)cc1	.	.	.	.	.	0
O=C1CC(c2nc3ccccc3[nH]2)CN1c1cccc(Cl)c1 (stereo not given)	-2	.	.	0	1	-1
Nc1nc2c(nc(N3CCOCC3)n2COCCO)c(=O)[nH]1	.	.	.	.	.	0

Screening data: PubChem, National Center for Advancing Translational Sciences (NCATS)
